In PubChem BioAssay (NCI):
This is part of a sample that, as a whole, favours compounds with a hit. Of some 79,000 tested, about 15% had one in any assay. No stated cut-off is given here; in the data, active means growth inhibition above about 70%; inactive means the rest.

Assays:
[1] = NCI Yeast Anticancer Drug Screen. Data for the rad50 strain (AID 155);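 further: 0% = growth of vehicle-only cultures of the same strain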; settings: S. cerevisiae rad50 strain growth inhibition; at 50.0 µM; stronger effect = higher value
In short: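 Relative growth inhibition (compound vs vehicle) was measured in yeast with a defined repair-gene alteration.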

[2] = NCI Yeast Anticancer Drug Screen. Data for the mec2-1 strain (AID 157); settings: S. cerevisiae mec2-1 strain, at 50.0 µM, stronger effect = higher value
In short: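 Growth inhibition is read against vehicle-treated controls after compound exposure of the mec2-1 yeast strain, which is defective in DNA damage repair or cell cycle control.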

[3] = NCI Yeast Anticancer Drug Screen. Data for the sgs1 mgt1 strain (AID 161);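 further: 0% = growth of cultures given vehicle only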; settings: S. cerevisiae sgs1 mgt1 strain, at 50.0 µM, stronger effect = higher value
In short: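 Growth of a repair-deficient yeast mutant was monitored after compound treatment and expressed as inhibition relative to vehicle-treated cultures.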

[4] = NCI Yeast Anticancer Drug Screen. Data for the cln2 rad14 strain (AID 165);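 further: 0% = growth equal to vehicle treated cultures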; settings: S. cerevisiae cln2 rad14 strain, at 50.0 µM, stronger effect = higher value
In short: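 Growth inhibition, relative to vehicle-treated controls, is the read-out. The test organism is a yeast strain with defined genetic alterations, cln2 rad14.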

[5] = NCI Yeast Anticancer Drug Screen. Data for the bub3 strain (AID 167); settings: S. cerevisiae bub3 mutant strain, at 50.0 µM, stronger effect = higher value
In short: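 Screening used yeast with an engineered genetic alteration affecting cell cycle control. Compound-exposed cultures were compared with vehicle cultures, and reduced growth was taken as inhibition.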

[6] = NCI Yeast Anticancer Drug Screen. Data for the mlh1 rad18 strain (AID 175); settings: S. cerevisiae mlh1 rad18 strain growth inhibition; at 50.0 µM; stronger effect = higher value
In short: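 Cells of a genetically altered yeast strain, deficient in DNA damage repair, were treated with compound. Their growth was then compared with that of vehicle-treated cultures to give inhibition.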

Measured: growth inhibition

O=C1CS[C@@H]2C(=O)CCCC2C1 (stereo partly specified)
inactive: [1] -16% | [2] 17.6% | [3] -1.8% | [4] -7.25% | [5] -3.4% | [6] -4.4%

Cc1nn(C(=O)CC(=O)Nc2ccc(Cl)cc2)c(C)c1N=Nc1ccccc1F
inactive: [1] -40% | [2] -25.5% | [3] -60.6% | [4] -12.4% | [5] -28.4% | [6] -43%

COC(=O)c1ccc2c(ccc[n+]2C)c1
inactive: [1] -0.6% | [2] 21.3% | [3] -7.05% | [4] 4.8% | [5] -3.45% | [6] 2.3%

Cc1ccc(S(=O)(=O)OCC(c2ccccc2)C(F)(F)F)cc1 (stereo unspecified)
inactive: [1] -3.25% | [2] -14.2% | [3] 12.4% | [4] -23.7% | [5] 18.6% | [6] -1%

COC(=O)Nc1cccc(NC(=O)C(=O)O)c1
inactive: [1] -0.1% | [2] 3.75% | [3] -0.95% | [4] -29.4% | [5] -4.7% | [6] -0.9%

CCOc1ccccc1NC(=O)CC(C)=O
inactive: [1] 14.3% | [2] 20.6% | [3] 22.2% | [4] 1.9% | [5] 33.3% | [6] 10.4%

CCOC(=O)N1C2C(c3ccccc3)=NC(C)(C)N2C(c2ccc([N+](=O)[O-])cc2)N1C(=O)OCC (stereo unspecified)
inactive: [1] 17.9% | [2] -7% | [3] -4.55% | [4] 15.2% | [5] -2.2% | [6] -2.9%

CCC(C(CC(=O)c1ccccc1)c1ccccc1)[N+](=O)[O-] (stereo unspecified)
inactive: [1] 9.7% | [2] -0.65% | [3] 0.6% | [4] -42.3% | [5] 10.2% | [6] -5.65%

CCC(C)C1CCCCC1 (stereo unspecified)
inactive: [1] -13% | [2] -15.9% | [3] -3.35% | [4] 3.85% | [5] -12.8% | [6] 0.75%

CCCCCc1c(Cl)nc(Cl)nc1Cl
inactive: [1] -14.2% | [2] 11.2% | [3] 12.3% | [4] -38.8% | [5] 26.9% | [6] -18.1%

O=C(OCC(OC(=O)c1ccccc1)C(OC(=O)c1ccccc1)C(O)C(O)CO)c1ccccc1 (stereo unspecified) (tested in a mixture with another compound)
inactive: [1] -6.8% | [2] -4.1% | [3] 9.55% | [4] -17.9% | [5] -12.2% | [6] 28.6%

CCCCOC(=S)Nc1ccc(S(=O)(=O)c2ccc(NC(=S)OCCCC)cc2)cc1
inactive: [1] 23.4% | [2] 0.15% | [3] 13.4% | [4] 9.35% | [5] -4.9% | [6] -9.65%

COC1=C(NCCc2ccccc2)C(=O)C(OC)=C(NCCc2ccccc2)C1=O
inactive: [1] -43.2% | [2] -4.7% | [3] 18.9% | [4] -22.3% | [5] 1.5% | [6] -11.6%

N/N=C1/C(=N/O)CCc2nonc21
inactive: [1] 6.15% | [2] 6.5% | [3] 3.5% | [4] -8.3% | [5] -7.45% | [6] -27.1%

CN(C)C1CS(=O)(=O)OC2=C1COCC2 (stereo unspecified)
inactive: [1] -16.4% | [2] 9.8% | [3] -0.7% | [4] -3.8% | [5] 15.8% | [6] 2.55%

CCCCN(CCCC)C1=Nc2ccccc2-n2c(nnc2C(=O)OCC)C1
inactive: [1] 24.4% | [2] 44.5% | [3] 22.9% | [4] 15.2% | [5] 52% | [6] 50.4%

Cc1cc(C)c(CCl)c(C)c1CCl
inactive: [1] 0.9% | [2] 2% | [3] -9.1% | [4] -57.5% | [5] 5.75% | [6] 10.2%

CCC1CCCCCC1=O (stereo unspecified)
inactive: [1] -34% | [2] -27.2% | [3] -18.6% | [4] -25.4% | [5] -30.4% | [6] -21.3%

CC(C)C1NC(C(=O)O)C(C)(C)S1 (stereo unspecified)
inactive: [1] 1.75% | [2] 6.6% | [3] -1.6% | [4] 4.05% | [5] 0.35% | [6] -16.1%

N#CC(C#N)=C1C=Cc2ccccc2O1
inactive: [1] 27.9% | [2] -1.35% | [3] 0.9% | [4] 5.15% | [5] -1.4% | [6] 43.9%

O=C1NC(c2ccccc2)C1N(Cc1ccccc1)Cc1ccccc1 (stereo unspecified)
inactive: [1] 21.3% | [2] 0.55% | [3] 22.2% | [4] 11.4% | [5] 12.8% | [6] 9.8%
